Activity calls are given as the source filed them.
Key:
[1] = target: Albumin (Bos taurus) (UniProt P02769); experiment: bovine serum albumin binders on microarray, profiling panel, artefact control for SMM control protein annotation, biochemical, small-molecule microarray, Alexa647 label, 635/667 nm fluorescence (AID 1118); conditions: BSA-A647 binding, fluorescence 635 nm, higher = more signal;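 further: score merges 667 nm emission intensity and signal-to-noise per printed compound spot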
[2] = small-molecule microarray binders of probe aXIP, primary screen, biochemical, NeuroSMM set, 635/667 nm fluorescence (AID 1119); conditions: higher = more signal, called active from +8 up or from −8 down;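 further: probe is the protein aXip251-270 applied at 1 µg/mL to compound-printed slides; binding of probe to printed compounds measured as 667 nm fluorescence plus signal to noise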
[3] = small-molecule binders of probe aNOTCH3, primary screen, biochemical, small-molecule microarray, 635/667 nm fluorescence (AID 1120); conditions: higher = more signal;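 further: probe is a biotin-tagged antibody raised against NOTCH3 rather than NOTCH3 protein; score merges spot fluorescence near 667 nm with spot signal to noise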
[4] = small-molecule binders of probe aNOTCH2, primary screen, biochemical, small-molecule microarray, 635/667 nm fluorescence (AID 1121); conditions: higher = more signal;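 further: score merges feature fluorescence read at 667 nm with its signal to noise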
[5] = target: Carbonic anhydrase 2 (Homo sapiens) (UniProt P00918); experiment: CAII small-molecule binders, profiling panel, biochemical, small-molecule microarray, Alexa647-labelled CAII (AID 1122); conditions: CAII-A647 binding fluorescence, higher = more signal
[6] = COS7 lysate on small-molecule microarray, probe aHis, 635 nm (AID 1123); conditions: COS7 cell lysate, fluorescence, higher = more signal;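 further: z-score combines 667nm fluorescence intensity with signal-to-noise per printed compound spot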
[7] = compound binding in COS7 lysate, probe aLAP1, primary screen, cell lysate, small-molecule microarray (AID 1124); conditions: probe aLAP1, fluorescence, higher = more signal;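 further: lysate comes from COS7 cells expressing LAP1 and is applied at 0.3 µg/mL; score merges spot fluorescence near 667 nm with signal-to-noise over triplicate slides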
[8] = tested on: Sam68 (KHDRBS1); experiment: Sam68 small-molecule binders, primary screen, biochemical, small-molecule microarray, 635 nm fluorescence (AID 1125); conditions: small-molecule microarray binding, higher = more signal;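 further: score merges 667 nm channel intensity with signal to noise over triplicate slides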
[9] = tested on: Chordin-like protein 2 (CHRDL2); experiment: CHRDL2 small-molecule binders, primary screen, biochemical, small-molecule microarray, 635 nm fluorescence (AID 1126); conditions: small-molecule microarray binding, fluorescence 635 nm; higher = more signal;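 further: printed compound slides probed with Chrdl2 protein at 4 µg/mL for 1 h at 4 C; score merges 667 nm emission intensity with signal to noise over three replicate slides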
[10] = target: Concanavalin-A (Canavalia ensiformis) (UniProt P02866); experiment: ConA small-molecule binders, primary screen, artefact control for SMM control protein annotation, biochemical, small-molecule microarray, Alexa647 label, 635 nm (AID 1127); conditions: ConA-A647 binding fluorescence, higher = more signal;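 further: z combines 667 nm emission intensity with signal-to-noise across three replicate slides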
Sequence of Concanavalin-A (Canavalia ensiformis) (P02866 whole entry, looked up): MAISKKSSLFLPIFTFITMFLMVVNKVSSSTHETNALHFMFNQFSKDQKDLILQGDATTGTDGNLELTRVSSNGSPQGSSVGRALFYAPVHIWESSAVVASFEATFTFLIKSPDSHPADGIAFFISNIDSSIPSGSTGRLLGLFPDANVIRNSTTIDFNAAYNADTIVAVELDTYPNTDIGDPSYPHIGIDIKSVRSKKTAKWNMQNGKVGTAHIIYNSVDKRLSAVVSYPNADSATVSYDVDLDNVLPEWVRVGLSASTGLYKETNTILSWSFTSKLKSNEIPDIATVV

[11] = anti-His antibody binders, primary screen, artefact control for SMM control protein annotation, biochemical, small-molecule microarray, 635 nm fluorescence (AID 1128); conditions: anti-His Alexa647 antibody binding, higher = more signal;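 further: score merges feature fluorescence with signal-to-noise for each printed compound spot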
[12] = tested on: Human papillomavirus type 1a E7 protein (residues 1-88); experiment: HPV1a E7 small-molecule binders, primary screen, biochemical, small-molecule microarray, residues 1-88, 635 nm (AID 1129); conditions: small-molecule microarray binding, fluorescence 635 nm; higher = more signal
[13] = target: Focal adhesion kinase 1 (Homo sapiens) (UniProt Q05397); experiment: small-molecule microarray binders of FAK, primary screen, biochemical, 635/667 nm fluorescence, BSA, DTT (AID 1130); conditions: PTK2 binding, 635 nm fluorescence, higher = more signal;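 further: composite of spot emission at 667 nm and signal to noise over triplicate slides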
Sequence of Focal adhesion kinase 1 (Homo sapiens) (Q05397 whole entry, looked up): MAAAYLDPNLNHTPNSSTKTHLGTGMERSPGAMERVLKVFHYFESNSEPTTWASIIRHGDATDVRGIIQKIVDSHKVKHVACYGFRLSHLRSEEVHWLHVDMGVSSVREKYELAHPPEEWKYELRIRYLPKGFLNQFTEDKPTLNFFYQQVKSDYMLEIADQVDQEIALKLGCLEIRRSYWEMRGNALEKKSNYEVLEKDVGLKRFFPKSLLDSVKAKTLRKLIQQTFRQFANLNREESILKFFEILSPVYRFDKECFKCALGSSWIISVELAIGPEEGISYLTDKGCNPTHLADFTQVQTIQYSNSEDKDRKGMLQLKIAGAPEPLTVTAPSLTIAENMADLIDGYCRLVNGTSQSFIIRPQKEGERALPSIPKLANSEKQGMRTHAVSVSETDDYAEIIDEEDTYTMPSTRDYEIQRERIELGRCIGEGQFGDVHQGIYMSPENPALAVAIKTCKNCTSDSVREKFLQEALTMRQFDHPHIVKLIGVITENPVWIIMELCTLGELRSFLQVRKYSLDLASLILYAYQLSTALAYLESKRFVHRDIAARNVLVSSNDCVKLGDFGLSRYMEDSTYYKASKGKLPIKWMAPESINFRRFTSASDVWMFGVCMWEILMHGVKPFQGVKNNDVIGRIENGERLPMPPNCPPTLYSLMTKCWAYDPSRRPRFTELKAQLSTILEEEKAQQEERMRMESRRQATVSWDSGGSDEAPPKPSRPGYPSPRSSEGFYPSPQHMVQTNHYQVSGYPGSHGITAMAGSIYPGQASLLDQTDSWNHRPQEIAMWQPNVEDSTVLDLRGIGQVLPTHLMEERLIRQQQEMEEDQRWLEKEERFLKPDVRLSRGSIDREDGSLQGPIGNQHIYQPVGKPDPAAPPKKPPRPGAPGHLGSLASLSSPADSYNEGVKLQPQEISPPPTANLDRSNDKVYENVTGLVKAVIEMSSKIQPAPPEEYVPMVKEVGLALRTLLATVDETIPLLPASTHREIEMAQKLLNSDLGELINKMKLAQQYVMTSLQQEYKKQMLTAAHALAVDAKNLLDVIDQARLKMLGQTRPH

[14] = tested on: Fibrinogen (Alexa647-labelled); experiment: fibrinogen binders on compound microarrays, profiling panel, artefact control for SMM control-protein annotation, biochemical, small-molecule microarray, 635/667 nm fluorescence (AID 1131); conditions: fibrinogen-A647 binding fluorescence, higher = more signal;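 further: z-score merges 667 nm fluorescence with per-spot signal-to-noise over triplicate slides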
[15] = target: Follistatin (Homo sapiens) (UniProt P19883); experiment: follistatin binders on small-molecule microarrays, primary screen, biochemical, small-molecule microarray, 635/667 nm fluorescence (AID 1132); conditions: FST binding, 635 nm fluorescence, higher = more signal
Sequence of Follistatin (Homo sapiens) (P19883 whole entry, looked up): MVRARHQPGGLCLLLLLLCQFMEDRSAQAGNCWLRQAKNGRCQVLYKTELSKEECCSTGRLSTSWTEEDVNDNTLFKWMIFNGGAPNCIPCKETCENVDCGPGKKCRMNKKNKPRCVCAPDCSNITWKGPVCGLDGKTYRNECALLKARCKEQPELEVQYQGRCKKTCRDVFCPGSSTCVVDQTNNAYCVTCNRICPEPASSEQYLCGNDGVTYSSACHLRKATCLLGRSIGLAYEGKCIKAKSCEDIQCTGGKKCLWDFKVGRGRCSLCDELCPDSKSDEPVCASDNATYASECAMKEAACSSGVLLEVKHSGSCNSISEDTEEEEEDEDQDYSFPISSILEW

[16] = target: Fibroblast growth factor 2 (Homo sapiens) (UniProt P09038); experiment: FGF2 binders on small-molecule microarrays, primary screen, biochemical, small-molecule microarray, 635/667 nm fluorescence (AID 1133); conditions: small-molecule microarray binding, FGF2, fluorescence 635/667; higher = more signal
Sequence of Fibroblast growth factor 2 (Homo sapiens) (P09038 whole entry, looked up): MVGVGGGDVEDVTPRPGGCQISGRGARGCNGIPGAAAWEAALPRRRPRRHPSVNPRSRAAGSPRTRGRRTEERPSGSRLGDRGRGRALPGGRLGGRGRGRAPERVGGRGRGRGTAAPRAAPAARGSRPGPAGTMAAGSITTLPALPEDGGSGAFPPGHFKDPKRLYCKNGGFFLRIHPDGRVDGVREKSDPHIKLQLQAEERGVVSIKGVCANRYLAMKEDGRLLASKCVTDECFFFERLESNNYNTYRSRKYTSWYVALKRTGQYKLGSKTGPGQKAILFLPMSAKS

[17] = mitochondrial membrane potential change in A549 cells, profiling panel, cell-based, JC-1 fluorescence, basal, 24 h, 100 nL (AID 1138); conditions: higher = more signal;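 further: A549 lung adenocarcinoma cells under basal conditions with no added stimulus; test concentration not given here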
[18] = tested on: Lefty1; experiment: Lefty1 binders on small-molecule microarrays, primary screen, biochemical, small-molecule microarray, 635/667 nm fluorescence (AID 1139); conditions: small-molecule microarray binding, fluorescence 635/667; higher = more signal
[19] = tested on: wheat germ agglutinin (Triticum aestivum), Alexa647-labelled; experiment: wheat germ agglutinin binders on compound microarrays, profiling panel, artefact control for SMM control-protein annotation, biochemical, small-molecule microarray, 635/667 nm fluorescence (AID 1140); conditions: WGA-A647 binding, 635 nm fluorescence, higher = more signal;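 further: score merges 667 nm feature emission with signal to noise over triplicate slides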
[20] = target: Luciferin 4-monooxygenase (Photinus pyralis) (UniProt P08659); experiment: firefly luciferase enzyme inhibitors, primary screen, biochemical, luminescence, purified enzyme, 2006 set (AID 1141); conditions: SteadyGlo luminescence, 30 min, higher = more signal, called active from +8 up or from −8 down;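 further: cell-free assay with purified firefly luciferase at 100 ng per well in PBS; test concentration not given here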
Sequence of Luciferin 4-monooxygenase (Photinus pyralis) (P08659 whole entry, looked up): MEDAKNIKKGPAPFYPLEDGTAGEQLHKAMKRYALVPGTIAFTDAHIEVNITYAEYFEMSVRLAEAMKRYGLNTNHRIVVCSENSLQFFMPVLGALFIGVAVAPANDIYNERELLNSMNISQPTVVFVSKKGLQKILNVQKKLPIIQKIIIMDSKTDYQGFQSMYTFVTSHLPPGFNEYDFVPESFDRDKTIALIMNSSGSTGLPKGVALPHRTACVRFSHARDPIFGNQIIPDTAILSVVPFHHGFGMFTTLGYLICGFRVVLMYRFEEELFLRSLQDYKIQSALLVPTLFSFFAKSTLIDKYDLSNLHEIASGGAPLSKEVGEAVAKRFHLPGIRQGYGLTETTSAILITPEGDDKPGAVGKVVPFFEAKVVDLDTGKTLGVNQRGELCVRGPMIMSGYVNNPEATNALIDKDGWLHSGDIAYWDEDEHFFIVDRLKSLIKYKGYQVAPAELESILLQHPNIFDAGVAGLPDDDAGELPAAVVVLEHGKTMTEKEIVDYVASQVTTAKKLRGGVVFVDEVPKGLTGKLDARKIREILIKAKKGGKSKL

Sequence of Albumin (Bos taurus) (P02769 whole entry, looked up): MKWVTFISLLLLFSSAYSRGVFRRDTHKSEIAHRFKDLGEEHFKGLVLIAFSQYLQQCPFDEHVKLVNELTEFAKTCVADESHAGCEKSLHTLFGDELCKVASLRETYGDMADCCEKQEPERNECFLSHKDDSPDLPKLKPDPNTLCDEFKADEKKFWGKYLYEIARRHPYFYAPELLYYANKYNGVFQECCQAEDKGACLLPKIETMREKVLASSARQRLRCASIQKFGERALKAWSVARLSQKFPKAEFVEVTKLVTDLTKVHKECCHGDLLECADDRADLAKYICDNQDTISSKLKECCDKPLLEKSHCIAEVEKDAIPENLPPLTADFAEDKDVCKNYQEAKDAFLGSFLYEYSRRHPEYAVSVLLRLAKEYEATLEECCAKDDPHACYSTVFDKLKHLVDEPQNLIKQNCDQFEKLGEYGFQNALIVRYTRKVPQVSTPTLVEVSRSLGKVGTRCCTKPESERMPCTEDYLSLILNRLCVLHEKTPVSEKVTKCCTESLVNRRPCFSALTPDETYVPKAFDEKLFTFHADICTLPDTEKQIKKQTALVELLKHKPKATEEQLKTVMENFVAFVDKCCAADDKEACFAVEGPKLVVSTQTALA

SMILES	composite z-score [1]	composite Z-score [2]	composite z-score [3]	composite z-score [4]	composite z-score [5]	composite z-score [6]	composite z-score [7]	composite z-score [8]	composite z-score [9]	composite z-score [10]	composite z-score [11]	composite z-score [12]	composite z-score [13]	composite z-score [14]	composite z-score [15]	composite z-score [16]	z-score [17]	composite z-score [18]	composite z-score [19]	z-score [20]
COc1ccc(C(=O)Nc2cccc(CN3C(=O)[C@]4(O[C@H](CC(=O)N(CCO)Cc5ccccc5)[C@@H]([Si](C)(C)c5ccc(OC)cc5)[C@@H]4C)c4ccccc43)c2)cc1	-0.211	0.264 (inactive)	0.0141	-0.046	0.325	1.51	-0.0351	0.775	0.972	0.762	0.699	1.07	0.116	0.334	0.959	1.15	-0.0253	0.565	0.596	-0.881 (inactive)
C=C(C(=O)CC[C@@H](OC(=O)c1ccccc1-c1ccccc1C(=O)O)c1ccc(CO)o1)C(C)C	-0.41	0.0692 (inactive)	-0.0858	-0.112	0.75	0.163	0.464	0.754	0.386	0.278	0.546	0.434	-0.304	0.876	1.39	1.76	0.475	1.51	0.707	-3.22 (inactive)
COc1ccc([Si](C)(C)[C@H]2[C@H](CC(=O)N(CCO)Cc3ccccc3)O[C@@]3(C(=O)N(Cc4cccc(N5CCCCC5=O)c4)c4ccccc43)[C@@H]2C)cc1	0.124	1.12 (inactive)	0.401	-0.131	0.235	0.681	0.825	0.732	0.877	0.72	1.13	0.694	0.18	0.267	0.724	1.23	-0.153	0.931	0.311	-1.55 (inactive)
CO[C@H]1O[C@H](CO)[C@@H](OC(=O)Nc2cccc(F)c2)[C@H](OC(=O)c2cc3ccccc3[nH]2)[C@H]1OC(=O)c1cc2ccccc2[nH]1	0.467	-0.0925 (inactive)	-0.0048	-0.132	0.209	0.799	0.337	-0.537	-0.332	-0.732	-0.371	-0.486	0.23	0.836	0.498	-0.234	-0.68	0.379	0.513	-0.635 (inactive)
CC1CC/C=C\[C@H]2OC34C=CCN(CCN5CCOCC5)C(=O)[C@H]3N(C(CO)C(C)C)C(=O)[C@@H]4C2C(=O)O1 (stereo not given in full)	-0.466	0.769 (inactive)	-0.111	-0.0837	0.854	0.214	1.47	0.889	-0.571	0.475	-0.622	-0.033	-0.125	-0.248	-0.277	-0.3	0.302	0.544	-0.281	-0.723 (inactive)

From PubChem BioAssay
